GPR151 ag – activates the human receptor GPR151; activation, % at 11.2 µM; Q8TDV0; AID 1508602; PathHunter beta-arrestin GPR151 cells, luminescence; hit rate 1% among 650,000; in the data active means activation above about 4.9%;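 further: 0% = median of compound wells and 100% = cells with positive control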
Target sequence (Q8TDV0 whole entry, looked up): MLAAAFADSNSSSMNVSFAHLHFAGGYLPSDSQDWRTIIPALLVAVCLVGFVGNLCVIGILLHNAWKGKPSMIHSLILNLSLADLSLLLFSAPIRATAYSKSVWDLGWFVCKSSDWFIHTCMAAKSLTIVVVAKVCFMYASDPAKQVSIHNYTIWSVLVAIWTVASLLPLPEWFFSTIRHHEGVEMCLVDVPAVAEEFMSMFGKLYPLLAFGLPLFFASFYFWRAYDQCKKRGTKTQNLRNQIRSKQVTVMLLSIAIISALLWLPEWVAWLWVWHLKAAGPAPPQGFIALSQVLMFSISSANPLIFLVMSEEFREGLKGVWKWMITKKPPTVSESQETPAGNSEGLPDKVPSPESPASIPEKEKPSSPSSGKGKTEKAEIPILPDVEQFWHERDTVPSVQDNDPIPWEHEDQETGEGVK
MITF inh – inhibitors of human MITF | O75030 | AlphaScreen MITF homodimerization, bead proximity signal | inhibition, % at 2.6 µM | hit rate 0.91% among 650,000 | AID 1259374; in the data active means inhibition above about 50%;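 further: 0% = vehicle wells with protein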
FBW7 activator – human FBW7 E3 ligase activation, primary screen; AlphaScreen FBW7–phospho-cyclin E peptide binding, activator screen; Q969H0; normalized activity (activation), % at 26.1 µM; hit rate 0.13% among 650,000; in the data active means normalized activity above about 1.9%;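 further: purified mutant Fbw7 with reduced substrate affinity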
TEAD-YAP block – TEAD-YAP interaction inhibition | hit rate 1.4% among 640,000 | HEK-TIYL cells, TEAD-Gal4/YAP UAS-luciferase luminescence | inhibition, % at 9.12 µM | AID 1259422; in the data active means inhibition above about 32%;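 further: 0% = median of test compound wells and 100% = reference inhibitor wells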
GPR151 confirm – confirmation of human GPR151 activators; shares compounds with GPR151 ag; GPR151 PathHunter beta-arrestin cells, luminescence, 90 min; % of EA-reagent control over plate median; activation, % at 11.2 µM; 6,700 tested, under 10 active; AID 1508609;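 active means mean percent activation across replicates above the confirmation screen cutoff of 4.91%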
GPR119 ag – GPR119 activation, counter-screen for GPR151 activators. shares compounds with GPR151 ag. GPR119 PathHunter beta-arrestin cells, luminescence, 90 min; 0 = compound-well median, 100 = enzyme-acceptor control. activation, % at 11.2 µM. hit rate 0.3% among 6,700. AID 1508611;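 active means mean percent activation in the counterscreen above 29.09%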;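 further: counterscreen on off-target GPR119 to flag nonselective hits from the GPR151 activator screen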
Starred values were filed as active, the others as inactive; · = no result given. Compounds with a hit are over-represented: about 3.5% of the library has one in this group of screens.

SMILES | GPR151 ag | MITF inh | FBW7 activator | TEAD-YAP block | GPR151 confirm | GPR119 ag
CCOc1cc(C2CC(=O)NC3=C2C(=O)CC(c2ccc(OC)c(OC)c2)C3)ccc1O (stereo not drawn) | 6.3* | 17 | 0 | -1 | 0 | 1
Cc1cccc(-c2nc(CS(=O)CC(=O)NC(C)c3ccccc3)c(C)o2)c1 (stereo not drawn) | 7.2* | 15 | 0 | 3 | 0 | -1
C/C=C/COC(=O)C1=C(C)NC(=O)NC1c1ccc(N(C)C)cc1 (stereo not drawn) | 0 | 4 | 0 | 10 | · | ·
CCN1C(=O)CC(Nc2ccc(N(C)C)cc2)C1=O (stereo not drawn) | 0 | 25 | 0 | 6 | · | ·
COCCCNc1c2c(nc3nnnn13)CCCC2 | 6.1* | 5 | 0 | 5 | 0 | -2
CCC(=O)Nc1c(-c2ccccc2)nc2c(C)cccn12 | 1 | -10 | 0 | -4 | · | ·
Cc1ccc(-c2nnc(-n3nnc4ccccc43)c3ccccc23)cc1C | -1 | 8 | 0 | -12 | · | ·
O=C(N=C1N=C2C=CC(Cl)=CN2Cc2ccccc21)c1ccc(Cl)c([N+](=O)[O-])c1 | 17* | -1 | 0 | -16 | 1 | -6
O=C(O)/C=C/C(=O)N(Cc1ccccc1)Cc1ccccc1 | 5.3* | -5 | 0 | 4 | 1 | 8
COc1cc(OCC(=O)O)cc(OC)c1OC | 3 | 14 | 0 | 0 | · | ·
O=C(OCN1C(=O)c2ccccc2C1=O)C1CCCCC1 | 6.1* | 10 | 0 | 5 | -1 | -7
C/C(CC(=O)Nc1cc([N+](=O)[O-])ccc1C)=N\NC(=O)C(=O)NCCO | 8.3* | -4 | 0 | -8 | 0 | 9
FC(F)(F)c1ccc(Cn2cnc3c(NC4CC4)nc(-c4ccc(N5CCOCC5)nc4)nc32)cc1 | 8.0* | 1 | 0 | 0 | 1 | -7
COC(=O)COc1ccc(S(=O)(=O)Nc2ccccc2C)cc1 | 0 | -8 | 0 | 2 | · | ·
CCc1ccc(OCC(=O)N/N=C/c2ccc(O)cc2)cc1 | 5.2* | 6 | 1 | 10 | -1 | -4
CCOC(=O)c1ccc(COC(=O)c2cc(Br)ccc2NC(C)=O)cc1 | 6.3* | -1 | 0 | -13 | 0 | -1
Cc1ccc(Cn2nnc3c(=O)[nH]c(C4CCN(C(=O)c5ccco5)CC4)nc32)cc1 | 1 | 24 | 0 | 7 | · | ·
CC1CCN(S(=O)(=O)c2cccc(C(=O)NC3CCCCCC3)c2)CC1 | 0 | 4 | 0 | 0 | · | ·
FC(F)(F)c1ccc(Nc2cc(NCc3cccc(C(F)(F)F)c3)ncn2)cc1 | 2 | -4 | 0 | -5 | · | ·
COc1cccc(CC2(CO)CCCN(Cc3cc(OC)c(OC)c(OC)c3)C2)c1 (stereo not drawn) | -1 | -2 | 0 | 1 | · | ·
CC(C)CCNC(=O)CN(C(=O)c1snc(C(N)=O)c1N)c1ccc(F)cc1 | 0 | 5 | 0 | -7 | · | ·
N#Cc1ccc(CSc2nnc(-c3ccco3)o2)cc1 | 0 | -1 | 0 | -4 | · | ·
Cc1c(N/N=C(\C#N)C(=O)c2ccccc2)c(=O)n(-c2ccccc2)n1C | -1 | 40 | -2 | 18 | · | ·
CCCn1ncc(C(=O)N2CCCC(c3c(S(C)(=O)=O)cnc4ncnn34)C2)c1C (stereo not drawn) | -1 | 3 | 0 | 1 | · | ·
COc1ccc(-c2nnc3ccc(SCc4ccccc4)nn23)cc1OC | 5.6* | -3 | 0 | -8 | 0 | 3
SMILES | GPR151 ag | MITF inh | FBW7 activator | TEAD-YAP block | GPR151 confirm | GPR119 ag
NC(=O)COc1ccc(/C=N/NC(=O)c2ccc(CN3CCOCC3)cc2)cc1 | 5.7* | 6 | 0 | 2 | 0 | 6
COc1ccccc1Cc1noc(-c2ccc(I)cc2)n1 | -1 | -26 | 0 | -9 | · | ·
Cn1c(=O)n(N)c(=O)c2c(-c3ccc(F)cc3F)c3c(nc21)-c1ccccc1C3=O | 2 | 19 | 0 | 0 | · | ·
COC(=O)c1ccccc1NC(=O)CN(c1ccc(OC)cc1OC)S(C)(=O)=O | 9.5* | -1 | 0 | 12 | -1 | 0
CC(=O)c1ccc(N2CCN(C(=O)Nc3ccc(C)cc3)CC2)cc1 | 2 | 6 | 1 | 0 | · | ·
O=C(O)C1C(C(=O)Nc2ccccc2)C2C=CC1C21CC1 (stereo not drawn) | 7.5* | 6 | 0 | 3 | 1 | 16
CCOc1ccc(-n2c(SCC(=O)Nc3cc(C)on3)nc3c(c2=O)SCC3)cc1 | 5.1* | 4 | 0 | -38 | 1 | 5
COc1ccc(/C=C(\C#N)c2nc3ccccc3[nH]2)cc1O | 4.9* | 2 | 0 | -62 | 0 | 1

Screening data from PubChem.
